The target of one test is Albumin (Bos taurus) (UniProt P02769). In words: bovine serum albumin binders on microarray, profiling panel, artefact control for SMM control protein annotation, biochemical, small-molecule microarray, Alexa647 label, 635/667 nm fluorescence (AID 1118).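 Further: score merges 667 nm emission intensity and signal-to-noise per printed compound spot.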 The settings on record: BSA-A647 binding, fluorescence 635 nm, higher = more signal.
Test [1] in a line: small-molecule microarray binders of probe aXIP, primary screen, biochemical, NeuroSMM set, 635/667 nm fluorescence (AID 1119).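 Further: probe is the protein aXip251-270 applied at 1 µg/mL to compound-printed slides; binding of probe to printed compounds measured as 667 nm fluorescence plus signal to noise.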 The settings on record: higher = more signal, called active from +8 up or from −8 down.
Test [2] is described as follows: small-molecule binders of probe aNOTCH3, primary screen, biochemical, small-molecule microarray, 635/667 nm fluorescence (AID 1120).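 Further: probe is a biotin-tagged antibody raised against NOTCH3 rather than NOTCH3 protein; score merges spot fluorescence near 667 nm with spot signal to noise.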 Particulars: higher = more signal.
Test [3] is described as follows: small-molecule binders of probe aNOTCH2, primary screen, biochemical, small-molecule microarray, 635/667 nm fluorescence (AID 1121).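 Further: score merges feature fluorescence read at 667 nm with its signal to noise.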 Particulars: higher = more signal.
The target in test [4] is Carbonic anhydrase 2 (Homo sapiens) (UniProt P00918). In words: CAII small-molecule binders, profiling panel, biochemical, small-molecule microarray, Alexa647-labelled CAII (AID 1122). The settings on record: CAII-A647 binding fluorescence, higher = more signal.
The nature of test [5]: COS7 lysate on small-molecule microarray, probe aHis, 635 nm (AID 1123).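 Further: z-score combines 667nm fluorescence intensity with signal-to-noise per printed compound spot.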 Particulars: COS7 cell lysate, fluorescence, higher = more signal.
The nature of test [6]: compound binding in COS7 lysate, probe aLAP1, primary screen, cell lysate, small-molecule microarray (AID 1124).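 Further: lysate comes from COS7 cells expressing LAP1 and is applied at 0.3 µg/mL; score merges spot fluorescence near 667 nm with signal-to-noise over triplicate slides.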 The settings on record: probe aLAP1, fluorescence, higher = more signal.
For a further test, the system named is Sam68 (KHDRBS1). In words: Sam68 small-molecule binders, primary screen, biochemical, small-molecule microarray, 635 nm fluorescence (AID 1125).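 Further: score merges 667 nm channel intensity with signal to noise over triplicate slides.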 The settings on record: small-molecule microarray binding, higher = more signal.
For test [7], the system named is Chordin-like protein 2 (CHRDL2). In words: CHRDL2 small-molecule binders, primary screen, biochemical, small-molecule microarray, 635 nm fluorescence (AID 1126).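 Further: printed compound slides probed with Chrdl2 protein at 4 µg/mL for 1 h at 4 C; score merges 667 nm emission intensity with signal to noise over three replicate slides.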 The settings on record: small-molecule microarray binding, fluorescence 635 nm; higher = more signal.
The target of test [8] is Concanavalin-A (Canavalia ensiformis) (UniProt P02866). In words: ConA small-molecule binders, primary screen, artefact control for SMM control protein annotation, biochemical, small-molecule microarray, Alexa647 label, 635 nm (AID 1127).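 Further: z combines 667 nm emission intensity with signal-to-noise across three replicate slides.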 Particulars: ConA-A647 binding fluorescence, higher = more signal.

Calls of active or inactive are those of the source.

Albumin (Bos taurus), sequence (P02769 whole entry, looked up): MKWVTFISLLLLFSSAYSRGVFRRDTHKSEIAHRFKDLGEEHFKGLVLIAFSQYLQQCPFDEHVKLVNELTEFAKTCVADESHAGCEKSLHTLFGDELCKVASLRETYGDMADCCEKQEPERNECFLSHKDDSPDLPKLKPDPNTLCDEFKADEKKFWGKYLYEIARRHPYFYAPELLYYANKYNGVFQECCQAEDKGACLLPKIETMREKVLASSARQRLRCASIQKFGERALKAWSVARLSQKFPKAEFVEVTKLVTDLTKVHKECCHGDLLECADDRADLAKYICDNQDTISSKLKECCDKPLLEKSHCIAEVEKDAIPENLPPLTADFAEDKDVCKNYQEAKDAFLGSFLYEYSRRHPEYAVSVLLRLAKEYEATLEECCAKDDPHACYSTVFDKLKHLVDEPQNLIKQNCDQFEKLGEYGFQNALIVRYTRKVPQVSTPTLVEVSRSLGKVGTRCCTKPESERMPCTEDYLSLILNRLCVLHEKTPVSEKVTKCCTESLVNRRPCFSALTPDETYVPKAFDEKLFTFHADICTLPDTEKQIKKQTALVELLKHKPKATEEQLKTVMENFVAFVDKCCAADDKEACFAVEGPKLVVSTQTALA
Concanavalin-A (Canavalia ensiformis), sequence (P02866 whole entry, looked up): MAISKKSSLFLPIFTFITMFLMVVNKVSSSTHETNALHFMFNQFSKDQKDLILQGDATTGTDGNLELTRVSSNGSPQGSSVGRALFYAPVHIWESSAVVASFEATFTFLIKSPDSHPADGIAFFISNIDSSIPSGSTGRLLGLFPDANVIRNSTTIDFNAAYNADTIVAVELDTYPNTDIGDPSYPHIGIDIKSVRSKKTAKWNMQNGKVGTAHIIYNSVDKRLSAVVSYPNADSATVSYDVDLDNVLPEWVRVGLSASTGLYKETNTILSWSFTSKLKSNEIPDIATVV

Take `COc1ccc([Si](C)(C)[C@H]2[C@H](CCO)O[C@@]3(C(=O)N(Cc4cccc(N5C(=O)c6cccc7cccc5c67)c4)c4ccccc43)[C@@H]2C)cc1`: the composite z-score was 0.577 in the test with Albumin (Bos taurus); -0.122 in test [2]; -0.148 in test [3]; 0.23 in test [4]; 0.856 in [5]; 1.42 in test [6]. Besides, the composite z-score in the test on Sam68 (KHDRBS1) was 1.13; in test [7], -0.27; in test [8], 0.863. Besides, in test [1], the composite Z-score is 0.326 (inactive).
Consider `CCCNC(=O)[C@@]1(C)c2ccccc2C(=O)N(C(C)C)[C@H]1c1ccc(CO)cc1`, for which the composite z-score in the test with Albumin (Bos taurus) was -0.598; in [2], -0.136; in test [3], -0.102; in test [4], 0.673; in [5] it was 1.63; in test [6], 0.65. The composite z-score in the test with Sam68 (KHDRBS1) was -0.347; in [7], -0.95; in test [8], -1.15. Also, in [1], the composite Z-score was -0.305 (inactive).
Regarding `O=C(CS)NCCCCCNC(=O)[C@H]1C[C@H]2C(=O)N[C@@H](Cc3ccccc3)C(=O)N2[C@H]1c1cccc(OCCO)c1`, the composite z-score with Albumin (Bos taurus) was -1.62; in test [2], 0.273; in [3], -0.0562; in [4], 0.484; in [5], 1.75; in test [6], 0.76. For the same compound, the composite z-score in the test with Sam68 (KHDRBS1) was determined as 1.31; in [7] it was 1.43; in [8] it was 1.18. Also, the composite Z-score in test [1] is 0.482 (inactive).
Consider `O=C1OCC=C[C@H]2OC34C=CCN(Cc5ccccc5)C(=O)[C@H]3N(CCCO)C(=O)[C@@H]4[C@@H]12` (stereo not given in full), for which the composite z-score with Albumin (Bos taurus) was determined as 0.792; in test [2], 0.577; in test [3], 0.0753; in test [4] it was 0.786; in test [5], 3.07; in test [6], 1.08. In addition, the composite z-score with Sam68 (KHDRBS1) is 0.89; in test [7], -0.888; in [8], 0.226. For the same compound, the composite Z-score in [1] is 2.97 (inactive).
In the case of `COCCOC(=O)N1C(=O)[C@@]2(c3cc(C#Cc4ccc(OC)cc4)ccc31)[C@H](C(N)=O)[C@H]1C(=O)O[C@H](c3ccccc3)[C@H](c3ccccc3)N1[C@@H]2c1ccc(O)cc1`, the composite z-score is -1.62 with Albumin (Bos taurus); 0.319 in [2]; -0.0125 in [3]; 0.0424 in test [4]; -0.304 in test [5]; 0.0413 in test [6]. Also, the figures for the composite z-score (in the test with Sam68 (KHDRBS1); in test [7]; in test [8]) were -0.986, -1.71 and -1.67, respectively. In [1], the composite Z-score was 0.0064 (inactive).
Regarding `COC(=O)[C@@]1(Cc2ccc(OC)cc2)[C@H]2c3cc(C(=O)N(C)C)n(Cc4ccc(OC)c(OC)c4)c3C[C@H]2CN1C(=O)c1ccccc1`, the composite z-score is 0.857 with Albumin (Bos taurus); 0.391 in [2]; 0.218 in [3]; 0.587 in test [4]; 3.17 in test [5]; 0.457 in test [6]. The figures for the composite z-score (in the test on Sam68 (KHDRBS1); in test [7]; in [8]) were 1.29, -0.885 and 0.96, respectively. Further, the composite Z-score in test [1] was -0.327 (inactive).
`C=CCC(OC(C)=O)[C@@H]1[C@@H](N(Cc2cc3ccccc3o2)C(=O)c2ccc(-c3ccccc3)cc2)c2cc(OCCCO)ccc2N1C(=O)Cc1ccc2ccccc2c1` (stereo not given in full): the composite z-score with Albumin (Bos taurus) is -0.0043; in test [2] it was -0.0716; in [3] it was -0.166; in [4], -0.127; in [5] it was 0.466; in test [6], 0.255. In addition, the composite z-score with Sam68 (KHDRBS1) is -0.156; in test [7] it was 0.213; in test [8], -0.136. Moreover, the composite Z-score in [1] was -0.12 (inactive).
For `C=C[C@H](OC)[C@@H](OC(=O)Nc1ccc(SC)cc1)c1ccc(OCCO)cc1`, the composite z-score in the test with Albumin (Bos taurus) is 0.383; in test [2] it was -0.15; in test [3], -0.0956; in test [4] it was 0.503; in [5] it was 1.45; in test [6], 0.503. Further, the composite z-score worked out at 0.904 with Sam68 (KHDRBS1), 0.0669 in test [7] and 0.713 in [8]. Besides, the composite Z-score in [1] is 0.651 (inactive).
For `Cc1ccc(S[C@]2(C(=O)NCc3ccccc3)CC(=O)N(Cc3cc(C(F)(F)F)cc(C(F)(F)F)c3)[C@@H]2c2ccc(CO)cc2)cc1`, the composite z-score with Albumin (Bos taurus) was 0.737; in test [2], -0.128; in test [3], -0.208; in [4], 0.433; in test [5] it was 1.03; in test [6] it was 1.28. Further, the composite z-score was -1.01 with Sam68 (KHDRBS1), -0.568 in test [7] and -0.856 in test [8]. In addition, the composite Z-score in test [1] was 0.3 (inactive).
As for `Cc1ccccc1/C=C/C=O`, the composite z-score in the test with Albumin (Bos taurus) is -0.699; in test [2], -0.19; in test [3], -0.171; in test [4], -0.293; in [5], -0.256; in [6] it was -0.298. Moreover, the results for the composite z-score (with Sam68 (KHDRBS1); in test [7]; in [8]) were -1.35, -0.56 and -0.485, respectively. The composite Z-score in [1] was -0.0934 (inactive).
On to `O=C1C2C=CC(C(O)c3ccccn3)N(Nc3ccccc3F)C2C(=O)N1c1ccccc1` (stereo not given), for which the composite z-score with Albumin (Bos taurus) is 0.127; in test [2], -0.0918; in test [3] it was -0.111; in test [4], 0.766; in test [5] it was 0.596; in [6], 0.753. In addition, the composite z-score with Sam68 (KHDRBS1) was 0.0702; in test [7], 0.194; in test [8] it was 0.634. In [1], the composite Z-score was -0.21 (inactive).
Consider `[N-]=[N+]=NCc1ccccc1[C@@H]1OC(c2ccc(OCCCO)cc2)=N[C@]1(Cc1ccccc1)C(=O)O`, for which the composite z-score with Albumin (Bos taurus) is 0.188; in test [2], -0.0362; in [3] it was -0.0836; in [4], 0.607; in test [5], 2.25; in test [6], -0.324. In addition, the composite z-score in the test with Sam68 (KHDRBS1) is 1.13; in test [7] it was -0.817; in [8] it was 0.802. Also, the composite Z-score in [1] is 1.38 (inactive).
As for `COc1cc(CO)cc(I)c1O[C@H]1C=C(C(=O)NCCO)C[C@@H](N(CCc2cccc(F)c2)C(=O)CCC2CCCC2)[C@@H]1O`, the composite z-score with Albumin (Bos taurus) was -0.526; in test [2], 0.13; in test [3] it was -0.0596; in [4], 0.117; in test [5] it was 1.29; in test [6] it was 1.88. Further, the composite z-score with Sam68 (KHDRBS1) worked out at 1.3; in test [7], 1.32; in test [8], 0.444. In addition, the composite Z-score in test [1] is 0.687 (inactive).
Take `O=C(NCC(O)CO)[C@@]1(Cc2ccccc2)COC(c2ccc(OCCCO)cc2)=N1` (stereo not given in full): the composite z-score with Albumin (Bos taurus) is 0.536; in [2] it was -0.0984; in [3], -0.189; in [4] it was 0.738; in test [5], 0.737; in test [6] it was -0.192. Also, the composite z-score in the test on Sam68 (KHDRBS1) was -0.274; in test [7], -0.445; in test [8], -1.4. The composite Z-score in test [1] is -0.936 (inactive).

The values above are taken from PubChem BioAssay.
